Data as given in PubChem BioAssay AID720513 (Broad Institute, 2013).
In all, about 2,100 compounds went through this assay and about 480 (23%) were called active. Roughly 5% stayed inconclusive and do not appear here. The list is a sample of the results. Measured potencies and affinities stand elsewhere. Values without a mark were called inactive.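 Rule for the calls: active = fitted curve reaches 40% activation at or below the top valid concentration, in every replicate test; inconclusive = replicate tests disagree on the call; inactive = the rest, including activity in the opposite direction.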

Assay: PGC1a acetylation increase, cellular AlphaLISA – cell-based, cherry-picked samples, set 6, dose response (AID 720513);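 note: cells made to overexpress flag tagged PGC1a plus GCN5 acetyltransferase by viral infection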
Settings: U2OS PGC1a acetylation AlphaLISA, overnight, 0 = neutral, -100 = inhibitor control; series mostly up to 19.5 µM; activation (acetylation increase): at the top concentration
For CCCCn1c(SCC(=O)NCc2ccc3c(c2)OCO3)nnc1C(CC)N(C)C (stereo not given), the “activation (acetylation increase)” value was 11.7%.
In the case of COc1cc2cc(C)c3nnc(SCC(=O)Nc4cc(C)on4)n3c2cc1OC, the “activation (acetylation increase)” value is reported as 19.4%.
In the case of Cc1nc2ccccn2c1C(=O)/C=C/c1ccc(F)cc1, the “activation (acetylation increase)” value is reported as -48.2%.
For CN(C)C(=O)c1ccc(-c2ccc([C@H]3[C@H]4CN(C(=O)CC5CC5)CC(=O)N4[C@H]3CO)cc2)cc1, the “activation (acetylation increase)” value was 5.63%.
With O=C(CCN1CCc2ccccc2C(c2ccccc2)C1)c1ccc2c(c1)OCCO2 (stereo not given) the “activation (acetylation increase)” value was 8.71%.
In the case of O=C(O)c1ccc2c(c1)OCCCO2, the “activation (acetylation increase)” value is reported as 0.978%.
With CCC(C)NC(=O)c1ccc2c(SCC(=O)O)c3c(nc2c1)CCCC3 (stereo not given) the “activation (acetylation increase)” value was 32.4% [at 10 µM].
For COc1cccc(C(=O)CSc2nnc(CNS(=O)(=O)c3ccc(C)cc3)n2C)c1, the “activation (acetylation increase)” value was -16.2%.
With C[C@@H]1CN([C@@H](C)CO)C(=O)c2cc(NC(=O)CCCN(C)C)ccc2O[C@@H](C)CCCCO[C@@H]1CN(C)Cc1ccc(C(F)(F)F)cc1 the “activation (acetylation increase)” value was -9.75%.
In the case of Cn1c(=O)cc(OCCCC(=O)NC2CCCC2)c2ccccc21, the “activation (acetylation increase)” value is reported as 29.7%.
For CC1=CC=CC2=NC(=O)CC(C)(C(=O)N(CC(=O)NC3CCCC3)c3ccccc3C)N12 (stereo not given), the “activation (acetylation increase)” value was -0.23%.
With c1nc(NC2CCCCCC2)c2[nH]cnc2n1 the “activation (acetylation increase)” value was -25.2%.
In the case of CCOc1cc(C)c(S(=O)(=O)N2CCCC2)cc1C, the “activation (acetylation increase)” value is reported as -5.67%.
With O=C(Nc1cccc(F)c1)C1CCN(S(=O)(=O)c2cccc3nonc23)CC1 the “activation (acetylation increase)” value was 4.9%.
In the case of CCOc1ccc(S(N)(=O)=O)cc1-c1nc2c(C(C)(C)C)nn(C)c2c(=O)[nH]1, the “activation (acetylation increase)” value is reported as 19%.
With O=C(CC1CC1)N[C@@H]1CC[C@@H](CCNS(=O)(=O)c2ccc(Cl)cc2)O[C@@H]1CO the “activation (acetylation increase)” value was 11.2%.
For Cc1cccn2c(=O)c3cc(C(=O)NCc4ccco4)c(=N)n(CCc4ccccc4)c3nc12, the “activation (acetylation increase)” value was -4.71%.
In the case of O=C(NCc1ccco1)c1ccc(Cn2c(=O)c3ccccc3n(Cc3ccc(Cl)cc3)c2=O)cc1, the “activation (acetylation increase)” value is reported as -3.9%.
With COc1ccc(CCNC(=O)c2ccc(Cl)cc2)cc1 the “activation (acetylation increase)” value was 16.4%.
With COc1cccc(C(=O)NCCS(=O)(=O)N2CCN(C(=O)c3ccco3)CC2)c1 the “activation (acetylation increase)” value was 3.59%.
For COc1ccc(S(=O)(=O)NCCC(=O)NCc2ccc(F)cc2)cc1, the “activation (acetylation increase)” value was -14.2%.
For Cc1ccc(S(=O)(=O)N2CCCC(C(=O)NCCC3=CCCCC3)C2)cc1 (stereo not given), the “activation (acetylation increase)” value was 14.2%.
In the case of COc1ccc(CCNc2ccc(C(CC(N)=O)NC(=O)c3cc(C)cc(C)c3)cc2[N+](=O)[O-])cc1 (stereo not given), the “activation (acetylation increase)” value is reported as 7.93%.
With CN(C[C@H]1N[C@@H](CO)[C@@H]1c1ccc(C2=CCCC2)cc1)C(=O)c1cccc(F)c1 the “activation (acetylation increase)” value was -91.5%.
With Cc1ccsc1C(=O)Nc1cc(Cl)ccc1-n1cncn1 the “activation (acetylation increase)” value was 28.1%.
In the case of S=c1nc[nH]c2c1cnn2Cc1ccccc1, the “activation (acetylation increase)” value is reported as -63.3%.
For CCCC[C@@]1(C2CCCC2)Cc2cc(OCC(=O)O)c(Cl)c(Cl)c2C1=O, the “activation (acetylation increase)” value was -24%.
With COC(=O)c1nn(-c2ccccc2)ccc1=O the “activation (acetylation increase)” value was -18.9%.
For CC(=O)N1/C(=C/c2ccc(N(C)C)cc2)C(=O)c2ccccc21, the “activation (acetylation increase)” value was 4.01% [at 10 µM].
In the case of CC1CCCCC1NC(=O)C1CCN(C(=O)NC2CCCCC2)CC1 (stereo not given), the “activation (acetylation increase)” value is reported as 27.7%.
For O=C1Nc2ccccc2N=C(c2ccccc2)C1N(Cc1ccc(F)cc1)C(=O)c1cccnc1 (stereo not given), the “activation (acetylation increase)” value was -30.1%.
With O=C(NCc1ccc2c(c1)OCO2)c1nc(S(=O)(=O)Cc2ccccc2)ncc1Cl the “activation (acetylation increase)” value was -27.9%.
In the case of COc1ccc(NC(=O)/C(Cl)=C(/Cl)S(=O)(=O)Cc2ccccc2)cn1, the “activation (acetylation increase)” value is reported as -135%.
For N#CCSc1nnc(COc2ccc3ccccc3c2)o1, the “activation (acetylation increase)” value was -9.11%.
With O=S(=O)(Nc1cccc(CCc2ccccn2)c1)c1ccc2ccccc2c1 the “activation (acetylation increase)” value was 5.91%.
For C=C[C@H]1CN2CCC1C[C@H]2[C@H](O)c1ccnc2ccc(OC)cc12 (stereo not given in full), the “activation (acetylation increase)” value was -22.3%.
In the case of CN1/C(=C\C(=O)c2oc3ccccc3c2N)C(C)(C)c2ccccc21, the “activation (acetylation increase)” value is reported as 18.8%.
In the case of COC(C[C@H]1O[C@@H]1[C@H](O)[C@H](C)OCc1ccccc1)OC, the “activation (acetylation increase)” value is reported as -0.97%.
With COc1ccc2[nH]c(C(=O)O)c(NC(=O)c3ccccc3[N+](=O)[O-])c2c1 the “activation (acetylation increase)” value was 18.8% [at 10 µM].
For Cc1nc(Nc2ccc(S(N)(=O)=O)cc2)sc1C(=O)Nc1ccccc1, the “activation (acetylation increase)” value was -27.8%.
For C[C@@H]1CN([C@H](C)CO)C(=O)CCCn2cc(nn2)CO[C@@H]1CN(C)C(=O)NC1CCCC1, the “activation (acetylation increase)” value was 18.2%.
In the case of CC(=O)Nc1nc(C)c(Oc2ccc(Cl)cc2)c(=O)[nH]1, the “activation (acetylation increase)” value is reported as 19.3%.
For CSc1nc2nccc(/C=C\c3ccccc3)n2n1, the “activation (acetylation increase)” value was 12.5%.
In the case of COc1ccc(C(=O)OCC(=O)NCc2ccc3c(c2)OCO3)cc1[N+](=O)[O-], the “activation (acetylation increase)” value is reported as 15.8%.
For COC(=O)C(=Cc1ccc(OCc2ccc([N+](=O)[O-])cc2)c(OC)c1)C(=O)OC, the “activation (acetylation increase)” value was -2.54%.
With CCCn1c(SC(C)C(=O)NCC2CCCO2)nc2cc(Cl)ccc2c1=O (stereo not given) the “activation (acetylation increase)” value was 34.2%.
With O=C(CSc1nc(O)cc(=O)n1-c1ccccc1)N1CCCCC1 the “activation (acetylation increase)” value was 8.21%.
For C[C@@H]1CN([C@H](C)CO)S(=O)(=O)c2ccc(C3=CCCCC3)cc2O[C@H]1CN(C)Cc1ccccc1, the “activation (acetylation increase)” value was -76.1% [at 21 µM].
With Oc1ccc(C2CNCCc3c2cc(O)c(O)c3Cl)cc1 (stereo not given) the “activation (acetylation increase)” value was 2.77%.
With COC(=O)C1CCN(Cc2nnc(-c3ccccc3)o2)CC1 the “activation (acetylation increase)” value was -1.11%.
For Cc1nc2ccccc2c(=O)n1NC(=O)c1ccc(Cl)c([N+](=O)[O-])c1, the “activation (acetylation increase)” value was -65%.
For Cc1ccc2nc(SCC(=O)Nc3ccc(F)cc3)nc(=O)n2c1, the “activation (acetylation increase)” value was -4.69%.
In the case of CC(C(=O)OCn1nnc2ccccc2c1=O)N1C(=O)c2ccccc2C1=O (stereo not given), the “activation (acetylation increase)” value is reported as 34.9%.
With O=C1C=CC2(C=C1)O[C@H](Cc1ccccc1)[C@@H](Cc1ccccc1)O2 the “activation (acetylation increase)” value was -115%.
For CCOC(=O)C(CC)(CC)C(=O)/C=C/c1ccc(Br)cc1, the “activation (acetylation increase)” value was -49%.
With CCOc1ccccc1CNC(=O)c1cc2oc3ccccc3c2n1C the “activation (acetylation increase)” value was 37.7%.
With Cc1cccc(NC(=O)CNC(=O)Cn2ncc(Cl)c(Cl)c2=O)c1C the “activation (acetylation increase)” value was -103%.
With CSCCC(NC(=O)c1ccc(Cl)cc1)C(=O)OCC(=O)Nc1cc(Cl)ccc1C (stereo not given) the “activation (acetylation increase)” value was -30.2%.
In the case of CCOC(=O)c1cn(-c2ccccc2)nc1-c1cccnc1, the “activation (acetylation increase)” value is reported as 15.8%.
For COc1ccc2c([N+](=O)[O-])c(N3CCCC3)[nH]c2c1, the “activation (acetylation increase)” value was 22.3%.
With COCCCNC1CS(=O)(=O)CC1O (stereo not given) the “activation (acetylation increase)” value was 20%.
With COc1ccc(N(C)S(=O)(=O)c2cccc(C(=O)Nc3ccc(-n4cnnn4)cc3)c2)cc1 the “activation (acetylation increase)” value was 36.9%.
For O=C(c1ccc2ccccc2c1)N1CCCC1, the “activation (acetylation increase)” value was -0.375%.
With COc1ccc(CCNC(=O)C(=O)NCC2CCCO2)cc1OC (stereo not given) the “activation (acetylation increase)” value was 2.41%.
For COc1ccc(CCNC(=O)COC(=O)c2ccco2)cc1OC, the “activation (acetylation increase)” value was -6.46%.
